# Test results taken from PubChem BioAssay (EPA / NIEHS).
# Results filed as inconclusive are left out. The source made the active and inactive calls. Rule for the calls: active = hit-call score of the fitted dose curve at least 0.9, where 1 is the maximum; inconclusive = response in the unintended direction; inactive = score below 0.9.
# Legend:
# [1] = biological target: Cellular tumor antigen p53 (Homo sapiens) (UniProt P04637); experiment: TOX21_p53_BLA_p3_ratio: Tox21 HCT-116 p53 Agonism Beta-lactamase Assay, Ratio, Phase 3 (AID 2283596)
# Summary of the method: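 Cells were seeded at 4000/well, rested 5 h at 37C, then dosed with DMSO compound solutions (217-fold dilution) for 16 h. CCF4-AM substrate was loaded for 2 h at room temperature, and the 460/530 nm emission ratio was fitted for gain of signal versus DMSO.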
# [2] = TOX21_p53_BLA_p4_viability: Viability Assessment in the Tox21 HCT-116 p53 Agonism Beta-lactamase Assay, Phase 4 (AID 2283597);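 note: hits lower the luminescence signal meaning cytotoxicity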
# Summary of the method: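 ATP content by CellTiter-Glo luminescence, 30 min RT, read after the beta-lactamase ratio step. Cells: HCT116, 4000/well, compound added after 5 h, exposure 16 h at 37C. Signal loss = reduced viability.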
# [3] = TOX21_p53_BLA_p5_viability: Viability Assessment in the Tox21 HCT-116 p53 Agonism Beta-lactamase Assay, Phase 5 (AID 2283600)
# Summary of the method: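 ATP luminescence (CellTiter-Glo, 30 min, RT) served as the viability read-out, with loss of signal indicating cytotoxicity. Compounds in DMSO were pinned at a 217-fold dilution onto 4000 cells/well and incubated 16 h, 37C.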
# [4] = biological target: Cellular tumor antigen p53 (Homo sapiens) (UniProt P04637); experiment: TOX21_p53_BLA_p4_ratio: Tox21 HCT-116 p53 Agonism Beta-lactamase Assay, Ratio, Phase 4 (AID 2283601)
# Summary of the method: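 HCT116 cells carrying an inducible beta-lactamase reporter were plated at 4000 cells/well, rested 5 h, then exposed to compounds in DMSO (217-fold dilution) for 16 h at 37C. CCF4-AM substrate was loaded 2 h at room temperature; 460/530 nm emission ratio scored gain-of-signal versus DMSO.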
# [5] = Tanguay_ZF_120hpf_MORT_legacy: (Legacy) Oregon State University Tanguay Lab 120 Hour Post-fertilization zebrafish Assay for Mortality (AID 2283633)
# Summary of the method: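 Brightfield scoring of embryo death (binary) at 24 and 120 hpf; static exposure 6–120 hpf, 28C, sealed and foil-covered. Pronase-dechorionated 5D wild-type larvae, single embryo per well. DMSO 0.64% v/v; trimethyltin chloride 5uM positive control.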
# [6] = Tanguay_ZF_120hpf_YSE_legacy: (Legacy) Oregon State University Tanguay Lab 120 Hour Post-fertilization zebrafish Assay for Yolk Sac Edema (AID 2283634)
# Summary of the method: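 Binary brightfield scoring of yolk sac edema at 120 hpf; DMSO baseline, gain-of-signal fitting. Dechorionated 5D larvae, one per well, static exposure 6–120 hpf, 28C, 0.64% DMSO. Dead embryos not scored.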
# [7] = Tanguay_ZF_120hpf_AXIS_legacy: (Legacy) Oregon State University Tanguay Lab 120 Hour Post-fertilization zebrafish Assay for Body Axis Malformation (AID 2283635)
# Summary of the method: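 Embryos: 5D wild-type, pronase-dechorionated 4 hpf; static exposure 6–120 hpf, 28C, sealed, dark, 1 embryo/well, 0.64% DMSO. 120 hpf axis malformation scored present/absent; dead embryos excluded. Analysed as gain of signal vs DMSO.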
# [8] = Tanguay_ZF_120hpf_EYE_legacy: (Legacy) Oregon State University Tanguay Lab 120 Hour Post-fertilization zebrafish Assay for Eye Malformation (AID 2283636);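 note: binary presence or absence of eye malformation scored by brightfield in 120 hpf larvae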
# Summary of the method: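 Static waterborne exposure of dechorionated zebrafish embryos (strain Tropical 5D), 6 to 120 hpf, sealed plates at 28C, 0.64% DMSO vehicle. Eye malformation is scored as a binary endpoint, with gain of signal analysed relative to DMSO.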
# [9] = Tanguay_ZF_120hpf_SNOU_legacy: (Legacy) Oregon State University Tanguay Lab 120 Hour Post-fertilization zebrafish Assay for Snout Malformation (AID 2283637)
# Summary of the method: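 Dechorionated zebrafish, individually housed from 6 hpf in covered, sealed wells at 28C with 0.64% DMSO vehicle, were examined at 120 hpf for snout malformation. Responses were binary and analysed positive-direction relative to DMSO.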
# [10] = Tanguay_ZF_120hpf_JAW_legacy: (Legacy) Oregon State University Tanguay Lab 120 Hour Post-fertilization zebrafish Assay for Jaw Malformation (AID 2283638)
# Summary of the method: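 Binary jaw-malformation calls at 120 hpf by brightfield imaging; DMSO (0.64% v/v) = baseline. Embryos: 5D wild-type, pronase-dechorionated, one per well from 6 hpf, static exposure, 28C, sealed, dark.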
# [11] = Tanguay_ZF_120hpf_OTIC_legacy: (Legacy) Oregon State University Tanguay Lab 120 Hour Post-fertilization zebrafish Assay for Otic Vesicle Malformation (AID 2283639)
# Summary of the method: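 Binary scoring of otic vesicle defects at 120 hpf in zebrafish (Tropical 5D) held under static exposure at 28C, sealed and shaded, with final DMSO 0.64%. Embryos dying by 24 or 120 hpf excluded; fitted positively against DMSO.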
# [12] = Tanguay_ZF_120hpf_PE_legacy: (Legacy) Oregon State University Tanguay Lab 120 Hour Post-fertilization zebrafish Assay for Pericardial Edema (AID 2283640)
# Summary of the method: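 Static waterborne exposure, 5D wild-type embryos, 28C, to 120 hpf; final DMSO 0.64% (vol/vol). Binary PE call at 120 hpf by brightfield; fitted upward vs DMSO baseline. 5uM trimethyltin chloride as positive control.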
# [13] = Tanguay_ZF_120hpf_BRAI_legacy: (Legacy) Oregon State University Tanguay Lab 120 Hour Post-fertilization zebrafish Assay for Brain Malformation (AID 2283641)
# Summary of the method: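 Read-out: binary brain morphology call at 120 hpf (brightfield), fitted in gain-of-signal direction vs DMSO. Wild-type Tropical 5D embryos, static exposure, 28C, 0.64% DMSO final; 5uM trimethyltin chloride as positive control.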
# [14] = Tanguay_ZF_120hpf_SOMI_legacy: (Legacy) Oregon State University Tanguay Lab 120 Hour Post-fertilization zebrafish Assay for Somite Malformation (AID 2283647)
# Summary of the method: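 Binary brightfield scoring of somite defects at 120 hpf in 5D wild-type larvae; one dechorionated embryo per well, static exposure from 6 hpf, 28C, sealed and dark. Final DMSO 0.64%; trimethyltin chloride 5uM positive control.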
# [15] = Tanguay_ZF_120hpf_PFIN_legacy: (Legacy) Oregon State University Tanguay Lab 120 Hour Post-fertilization zebrafish Assay for Pectoral Fin Malformation (AID 2283648);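 note: each larva judged yes or no for fin defect by brightfield with dead larvae skipped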
# Summary of the method: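 Scoring of pectoral fin malformation was binary, made at 120 hpf on larvae exposed statically from 6 hpf after enzymatic chorion removal. Activity was fitted upward relative to DMSO controls at 0.64% (vol/vol).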
# [16] = Tanguay_ZF_120hpf_CFIN_legacy: (Legacy) Oregon State University Tanguay Lab 120 Hour Post-fertilization zebrafish Assay for Caudal Fin Malformation (AID 2283649)
# Summary of the method: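 Dechorionated 5D wild-type zebrafish, static exposure 6–120 hpf, 28C, sealed and dark, 0.64% v/v DMSO final. Binary fin-malformation call at 120 hpf, brightfield; gain of signal vs DMSO baseline.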
# [17] = Tanguay_ZF_120hpf_PIG_legacy: (Legacy) Oregon State University Tanguay Lab 120 Hour Post-fertilization zebrafish Assay for Pigmentation Malformation (AID 2283650)
# Summary of the method: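 Endpoint is incidence of abnormal pigmentation at 120 hpf in dechorionated 5D zebrafish exposed singly from 6 hpf at 28C, DMSO vehicle at 0.64%. Embryos dying by 24 or 120 hpf are excluded from scoring.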
# [18] = Tanguay_ZF_120hpf_CIRC_legacy: (Legacy) Oregon State University Tanguay Lab 120 Hour Post-fertilization zebrafish Assay for Circulatory Malformation (AID 2283651)
# Summary of the method: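 Binary circulatory malformation call at 120 hpf by brightfield imaging of zebrafish larvae; chorion removed at 4 hpf, static exposure from 6 hpf in sealed dark plates at 28C, final DMSO 0.64%; non-mortality endpoints skipped if embryo died.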
# [19] = Tanguay_ZF_120hpf_SWIM_legacy: (Legacy) Oregon State University Tanguay Lab 120 Hour Post-fertilization zebrafish Assay for Swim Bladder Malformation (AID 2283654);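 note: swim bladder malformation in each larva scored yes or no under brightfield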
# Summary of the method: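 Static waterborne exposure of single dechorionated Tropical 5D zebrafish embryos, 6–120 hpf, 28C, 0.64% DMSO final. Read-out: swim bladder malformation, present/absent, relative to DMSO negative control; trimethyltin chloride 5uM served as positive control.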
# [20] = biological target: Cellular tumor antigen p53 (Homo sapiens) (UniProt P04637); experiment: TOX21_p53_BLA_p5_ratio: Tox21 HCT-116 p53 Agonism Beta-lactamase Assay, Ratio, Phase 5 (AID 2283599)
# Summary of the method: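 HCT-116 cells carrying a p53-inducible beta-lactamase reporter were seeded at 4000 cells/well and dosed after 5 h with compound in DMSO (217-fold dilution). After 16 h at 37C, CCF4-AM substrate was added for 2 h, and the 460/530 nm emission ratio was scored as gain-of-signal versus DMSO.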
# Chain of Cellular tumor antigen p53 (Homo sapiens) (P04637 whole entry, looked up): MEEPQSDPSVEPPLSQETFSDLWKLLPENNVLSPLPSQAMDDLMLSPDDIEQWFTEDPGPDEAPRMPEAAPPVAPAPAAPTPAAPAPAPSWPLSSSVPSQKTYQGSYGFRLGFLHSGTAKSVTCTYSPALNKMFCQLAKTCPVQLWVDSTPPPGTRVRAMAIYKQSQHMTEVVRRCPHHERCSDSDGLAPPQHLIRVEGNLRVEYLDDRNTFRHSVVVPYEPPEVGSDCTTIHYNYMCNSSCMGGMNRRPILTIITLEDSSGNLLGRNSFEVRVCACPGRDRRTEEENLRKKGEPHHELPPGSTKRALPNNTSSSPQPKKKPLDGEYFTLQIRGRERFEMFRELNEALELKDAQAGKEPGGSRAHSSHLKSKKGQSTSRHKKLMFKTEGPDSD
smiles,measurement,setting,value
CC(C)Oc1ccccc1O,outcome,[1],inactive
same,outcome,[2],inactive
same,outcome,[3],inactive
same,outcome,[4],inactive
O=C(O)c1ccc([N+](=O)[O-])cc1,outcome,[1],inactive
same,outcome,[2],inactive
same,outcome,[3],inactive
same,outcome,[4],inactive
same,outcome,[5],inactive
same,outcome,[6],inactive
same,outcome,[7],inactive
same,outcome,[8],inactive
same,outcome,[9],inactive
same,outcome,[10],inactive
same,outcome,[11],inactive
same,outcome,[12],inactive
same,outcome,[13],inactive
same,outcome,[14],inactive
same,outcome,[15],inactive
same,outcome,[16],inactive
same,outcome,[17],inactive
same,outcome,[18],inactive
same,outcome,[19],inactive
C=CC(C)(O)CCC=C(C)CCC=C(C)C (stereo not given),outcome,[1],inactive
same,outcome,[20],inactive
C=C(C)C(=O)OCCOC(=O)CC(C)=O,outcome,[1],inactive
same,outcome,[20],inactive
same,outcome,[4],inactive
CC(C)(C)C(=O)c1ccccc1,outcome,[1],inactive
same,outcome,[3],inactive
same,outcome,[4],inactive
CCCCCCOC(=O)CCCCC,outcome,[1],inactive
same,outcome,[20],inactive
same,outcome,[4],inactive
CCCCCCCCCC=O,outcome,[1],inactive
same,outcome,[3],inactive
same,outcome,[4],inactive
C=CC(=O)OCCOCCOCC,outcome,[1],inactive
same,outcome,[3],inactive
same,outcome,[4],inactive
CCCCCCCCCCCCCOS(=O)(=O)O,outcome,[1],inactive
same,AC50,[20],85.4 µM (active)
same,AC50,[4],83.6 µM (active)
C[C@H]1C[C@@H]2[C@H]([C@@H](O)C[C@@]3(C)[C@H]2CC[C@]3(O)C(=O)CO)[C@@]2(C)C=CC(=O)C=C12,outcome,[1],inactive
same,outcome,[4],inactive
O=C(OCc1ccccc1)C(=O)OCc1ccccc1,outcome,[1],inactive
same,outcome,[20],inactive
same,outcome,[4],inactive
Sc1nc(S)nc(S)n1,outcome,[1],inactive
same,outcome,[20],inactive
same,outcome,[4],inactive
CCC(=O)OCc1ccccc1,outcome,[1],inactive
same,outcome,[3],inactive
same,outcome,[4],inactive
C=C(C)[C@@H]1CCC2=CC(=O)C[C@@H](C)[C@]2(C)C1,outcome,[1],inactive
same,outcome,[20],inactive
same,outcome,[4],inactive
CCc1ccc(C=O)cc1,outcome,[1],inactive
same,outcome,[3],inactive
CC(C)=CCCC(C)CC=O (stereo not given),outcome,[1],inactive
same,outcome,[20],inactive
same,outcome,[4],inactive
N#Cc1ccccc1,outcome,[1],inactive
same,outcome,[20],inactive
same,outcome,[4],inactive
CCCCO,outcome,[1],inactive
same,outcome,[3],inactive
same,outcome,[4],inactive
CCCCc1ccc(N)cc1,outcome,[1],inactive
same,outcome,[20],inactive
same,outcome,[4],inactive
Cc1cc(C2(c3cc(C)c(O)cc3C)OS(=O)(=O)c3ccccc32)c(C)cc1O,outcome,[1],inactive
same,outcome,[3],inactive
O=C(Cl)c1cccc(C(=O)Cl)c1,outcome,[1],inactive
same,outcome,[3],inactive
same,outcome,[4],inactive
ClCCCl,outcome,[1],inactive
same,outcome,[3],inactive
same,outcome,[4],inactive
C=C(C)C(=O)O[C@H]1C[C@@H]2CC[C@@]1(C)C2(C)C,outcome,[1],inactive
same,outcome,[20],inactive
same,outcome,[4],inactive
CCCCCNCCCCC,outcome,[1],inactive
same,outcome,[20],inactive
same,outcome,[4],inactive
CC(C)CCCCCCCOC(=O)c1ccc(C(=O)OCCCCCCCC(C)C)c(C(=O)OCCCCCCCC(C)C)c1,outcome,[1],inactive
same,outcome,[4],inactive
CCC(C)(O)CCC=C(C)C (stereo not given),outcome,[1],inactive
same,outcome,[20],inactive
same,outcome,[4],inactive
C=COCCOCCOCCOC=C,outcome,[1],inactive
same,outcome,[20],inactive
same,outcome,[4],inactive
CNCCO,outcome,[1],inactive
same,outcome,[3],inactive
CCCCNC(=O)NS(=O)(=O)c1ccc(C)cc1,outcome,[1],inactive
same,outcome,[20],inactive
same,outcome,[4],inactive
CC(C)OP(=O)(CP(=O)(OC(C)C)OC(C)C)OC(C)C,outcome,[1],inactive
same,outcome,[20],inactive
same,outcome,[4],inactive
CC(O)C(C)O (stereo not given),outcome,[1],inactive
same,outcome,[3],inactive
O=C(O)CCCCC1CCSS1 (stereo not given),outcome,[1],inactive
same,outcome,[3],inactive
same,outcome,[4],inactive
NC(=O)Nc1ccc(Cl)cc1,outcome,[1],inactive
same,outcome,[4],inactive
CCOc1ccccc1OCC,outcome,[1],inactive
same,outcome,[4],inactive
CCCC1CCC(=O)O1 (stereo not given),outcome,[1],inactive
same,outcome,[4],inactive
C=CC(C)(CCC=C(C)C)OC=O (stereo not given),outcome,[1],inactive
same,outcome,[4],inactive
CCC(=O)/C=C/C1C(C)=CCCC1(C)C (stereo not given),outcome,[1],inactive
same,outcome,[4],inactive
CCCc1c(OCCCOc2ccc(OCC(=O)O)cc2)ccc(C(C)=O)c1O,outcome,[1],inactive
same,AC50,[3],65.8 µM (active)
same,AC50,[4],69.2 µM (active)
CC(=O)O[C@H](CC(=O)[O-])C[N+](C)(C)C,outcome,[1],inactive
same,outcome,[3],inactive
OCCCCCO,outcome,[1],inactive
same,outcome,[20],inactive
same,outcome,[4],inactive
CCCCCCCCCCCCCCCC(=O)OC[C@H](O)[C@H]1OC(=O)C(O)=C1O,outcome,[1],inactive
